Peg3 promoter: Peg3 promoter-driven luciferase inhibitors, primary screen, cell-based, HeLa, luciferase luminescence; HeLa PEG-Prom luciferase reporter, overnight; inhibition, % at 20 µM; AID 588405, 2011; 360,000 compounds, 1.7% hits;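 active = inhibition of at least 50% at 20 µM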
CF NFkB block: inhibitors of PAF-induced NF-kB signaling, primary screen, cell-based, GFP fluorescence, uHTS | KKLEB NF-kB-GFP reporter, GFP fluorescence overnight | inhibition, % at 5 µM | 360,000 compounds, 0.86% hits;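 active = at least 50% inhibition at 5 µM, scaled per plate between neutral and stimulator controls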;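 note: PAF is a Pseudomonas aeruginosa culture filtrate used as stimulus; plate controls were PAF-stimulated DMSO wells for no effect and unstimulated DMSO wells for full effect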
EBV LMP1 NFkB: EBV LMP1-driven NF-kappaB luciferase reporter inhibitors, primary screen, cell-based, luminescence, single point. LMP1-induced NF-kappaB luciferase reporter cells. inhibition, % at 12.5 µM. 350,000 compounds, 0.69% hits; in the data active = inhibition above about 41%;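 note: 0% = neutral control wells and 100% = reference inhibitor control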
TRPM1 prom inh: inhibitors of MITF-dependent TRPM1 promoter reporter, primary screen, cell-based, SK-MEL-5, single point, luciferase. SK-MEL-5 TRPM1 promoter luciferase, 24 h. inhibition, % at 12.5 µM. 330,000 compounds, 0.83% hits. AID 488899, 2010;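 active = mean inhibition across replicates of 60% or more, whatever share of single replicates reaches that level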
HIF-2a inh: HIF-2a reporter inhibitors, primary screen, luminescence, 786-0 RCC cells; 786-0 RCC cells HIF-2a reporter, luciferase luminescence, overnight; inhibition, % at 18.8 µM; AID 624352, 2012; 360,000 compounds, 0.72% hits;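 active = inhibition of the luminescence signal of 40% or more relative to plate controls, in a single-dose primary screen at 18.75 µM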
KKLEB cytotox: cytotoxicity in KKLEB CF airway cells, primary screen, cytotoxicity control for CF NF-kB inhibitor project, cell-based, uHTS, fluorescence assay plates | AID 602141, 2011 | activity change (cytotoxicity), % at 5 µM | KKLEB CF airway cells viability, ATPlite luminescence, overnight; hits give low values; cells stimulated with P. aeruginosa culture filtrate | 360,000 compounds, 0.36% hits;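 active = corrected activity change at or below -50% at 5 µM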
* marks the source's active call; other numbers are inactive results; ? = inconclusive; · = no result given; ! = not confirmed by another sample. Most compounds without a hit are left out; they make up all but 3% or so of the library.

SMILES	Peg3 promoter	CF NFkB block	EBV LMP1 NFkB	TRPM1 prom inh	HIF-2a inh	KKLEB cytotox
CN(C)c1ccc2nc3ccc(=O)cc-3sc2c1	-126	52*	-4	·	-90	8
O=C(N/N=C(/CC(=O)c1cccs1)C(F)(F)F)c1ccc(O)cc1	4	-12	49*	7	4	5
CCOC(=O)c1ccc(NC(=O)c2ncn3c2C(=O)N[C@H](C)C3)cc1	-135	-12	18	·	-13	25
COCOCCn1cc(CN2CCS(=O)(=O)N(Cc3ccc(-c4ccc(Cl)nc4)cc3)C(C)C2=O)nn1 (stereo not drawn)	-4	0	1	·	-3	6
CC1CCc2nc(N)c(C#N)c(-c3ccncc3)c2C1 (stereo not drawn)	17	-9	6	2	20	-10
Cc1cnc(CN(C)C(=O)C2CCC(=O)N(CCc3ccc(Cl)cc3)C2)[nH]1 (stereo not drawn)	-2	13	-2	·	14	-10
c1ccc2c(c1)oc1c(-c3cccc4nccn34)cccc12	-31	-24	·	·	-82	6
COc1cccc(/C=C2\SC(=S)N(CCCC(=O)NC3=NCCS3)C2=O)c1	29	-14	3	12	87*	-2
CC1(C(=O)O)CCN1C(=O)c1cccnc1Oc1ccccc1 (stereo not drawn)	-6	11	·	·	-1	0
CCN1C(=O)[C@H]2[C@@H](c3ccc(C)cc3)N[C@]3(CCCN(Cc4ccccc4)C3=O)[C@H]2C1=O	6	-17	0	·	4	7
O=Nc1c(O)n(Cc2ccc(Cl)cc2)c2ccccc12	30	30	-1	12	21	12
COc1cc(NCc2ccccc2O)c2ncccc2c1	-38	1	-13	7	-31	-5
Cc1ccc(-c2nc3ccc(Cl)cn3c2Cc2cccc(Cl)c2)cc1	-177	29	·	·	-229	-21
O=C(NC1CCCCC1)C(c1ccc(F)cc1)N(CCc1ccccc1)C(=O)CN1C(=O)c2ccccc2S1(=O)=O (stereo not drawn)	79*	19	-24	64*	0	-20
CC(C)N(C(=O)COC(=O)c1ccccc1C(=O)c1ccc(Cl)c([N+](=O)[O-])c1)C(C)C	74*	41	-6	45	19	-1
NC1=C(Br)C(=O)c2ccccc2C1=O	-69	14	-2	71*	-44	14
O=C(COC(=O)CCN1C(=O)/C(=C\C=C\c2ccccc2)SC1=S)Nc1ccc(Br)cc1	-6	-12	13	64*	58*	2
C=CCn1c(O)c(C2=c3ccccc3=NC2=O)sc1=Nc1ccc(O)cc1	63*	11	-17	34	18	2
COc1ccc2c3c(n(C(=O)OC(C)(C)C)c2c1)C1CC=C(COC(C)=O)CN1CC3 (stereo not drawn)	·	·	·	·	-62	·
COc1ccc(Cl)c(Cn2c(NCc3ccco3)nc3c2c(=O)n(C)c(=O)n3C)c1	35	0	56*	3	8	0
O=C1c2c(O)ccc(O)c2C(=O)c2c(NCCNCCO)ccc(NCCNCCO)c21	100*	82*!	67*	95*	63*	-21
C=C(C)c1nc(Oc2ccccc2)nc(Oc2ccccc2)n1	106*	6	-2	?	11	1
CC1C/C(=C/c2cccn2C)C(=O)/C(=C/c2cccn2C)C1 (stereo not drawn)	-18	-53	-8	8	-49	6
COc1cccc(/C=N/Nc2ncnc3scc(-c4ccccc4)c23)c1O	60*	2	81*	70*	11	-6
CCN(CC)CCNc1ncnc2c1sc1nc(N3CCOCC3)c3c(c12)CC(C)(C)SC3	104*	38	-4	-6	34	-41
SMILES	Peg3 promoter	CF NFkB block	EBV LMP1 NFkB	TRPM1 prom inh	HIF-2a inh	KKLEB cytotox
Cc1ccc(S(=O)(=O)N2C[C@H]3C(=O)C[C@@H](c4ccccc4)N(S(=O)(=O)c4ccccc4[N+](=O)[O-])[C@H]3C[C@H]2c2ccccc2)cc1	-14	11	·	·	5	-16
COC(=O)c1cc(S(=O)(=O)NCCc2ccc(Cl)cc2)c[nH]1	-330	51*	9	·	18	-8
CC(=NNC(=S)N(Cc1ccccn1)Cc1ccccn1)c1cnccn1	54*	-52	81*	80*	-72	-2
CC1CC(C)CN(C(CCc2ccccc2)C(=O)NC2CCCCC2)C1 (stereo not drawn)	-2	2	·	·	2	-9
CCOC(=O)[C@H]1[C@H]2COc3ccc(OC)cc3[C@@H]2N2C(=O)CN(C)C(=O)[C@@]12C	0	-18	47*	3	14	11
COc1ncc(-c2ccc(N3C(c4ccsc4)=Cc4ccc(F)cc4C3CC(C)=O)cc2)cn1 (stereo not drawn)	·	·	·	·	6	·
COc1ccc(NC(=O)c2ccc(-c3ccc(-c4noc(C)n4)cc3C)cc2)cc1N1CCN(C)CC1	64*	12	-19	?	-12	-9
COc1ccc(S(=O)(=O)Nc2ccc3c(c2)C(=O)N([C@H](C)CO)C[C@H](C)[C@@H](CN(C)C(=O)Nc2ccc(C(F)(F)F)cc2)OCCCC[C@H](C)O3)cc1	23	-11	8	·	-10	8
CCc1nc2c(OCc3ccc(F)c(F)c3)cccn2c1N(C)C(=O)c1ccncc1	-11	-31	·	·	5	4
O=C(CN1CCN(S(=O)(=O)c2cc(C(F)(F)F)ccc2Cl)CC1)N1CCc2ccccc2C1	21	-10	-2	6	1	-4
COc1cc(-n2c(C)nc3ncn(-c4ccccc4)c3c2=O)cc(OC)c1OC	-6	-25	0	·	0	17
Cc1cc(S(=O)(=O)ON2C(=O)c3ccccc3C2=O)ccc1F	61*	8	2	43	34	-8
Cn1cc([N+](=O)[O-])c(C(=O)Nc2ccc(C(=O)N3CCCCC3)cc2)n1	30	47	6	9	-38	-3
